# Shown are actives, neighbours in structure and some others; about 2.1% of the full set was active somewhere.
# EP2 mod – modulates human prostaglandin E2 receptor EP2 signaling. P43116. EP2-expressing cells, cAMP HTRF FRET, PGE2 co-stimulation. induction, % at 25 µM. 260,000 compounds, 0.83% hits. AID 940;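 active = compounds whose cAMP rise, as percent of the full-agonist control response, exceeds 60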;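 also: rat C6 glioma line stably carrying human EP2 under a CMV promoter; the protocol text gives 20 µM as final concentration; 100% = response of wells given 1 µM PGE2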
# CHT block – human CHT choline transport inhibition. 310,000 compounds, 0.86% hits. Q9GZV3. CHT-expressing cells, membrane potential dye, choline response; hits give low values. B-score at 10 µM;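 active = B-score over 3 SD under the library average, and starting fluorescence ratio not unusually high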;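 also: choline stimulus applied at its EC90 after an EC20 pre-addition; B-score computed on integrated fluorescence ratio after choline addition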
# Target sequence (Q9GZV3 whole entry, looked up): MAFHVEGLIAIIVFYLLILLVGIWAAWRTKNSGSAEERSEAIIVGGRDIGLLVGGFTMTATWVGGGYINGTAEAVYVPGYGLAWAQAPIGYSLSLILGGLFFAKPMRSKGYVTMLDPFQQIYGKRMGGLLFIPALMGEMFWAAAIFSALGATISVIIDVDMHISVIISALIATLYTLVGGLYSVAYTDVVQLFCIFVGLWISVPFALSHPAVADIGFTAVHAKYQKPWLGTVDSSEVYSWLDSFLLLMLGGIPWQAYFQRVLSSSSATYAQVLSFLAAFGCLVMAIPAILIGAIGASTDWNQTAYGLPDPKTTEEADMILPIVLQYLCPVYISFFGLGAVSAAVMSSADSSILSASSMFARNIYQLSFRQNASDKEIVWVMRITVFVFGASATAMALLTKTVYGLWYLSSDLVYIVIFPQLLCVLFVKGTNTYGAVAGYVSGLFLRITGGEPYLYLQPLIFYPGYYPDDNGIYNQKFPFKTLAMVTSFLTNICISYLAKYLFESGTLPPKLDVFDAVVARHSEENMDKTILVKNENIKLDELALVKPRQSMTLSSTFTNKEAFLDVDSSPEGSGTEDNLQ
# EP2 antag – blocks the human prostaglandin E2 receptor EP2 | P43116 | C6 glioma cells expressing human EP2, cAMP TR-FRET; cells stimulated with saturating PGE2 | inhibition, % at 25 µM | 260,000 compounds, 0.52% hits | AID 1422;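 active = percent inhibition above 40 after rounding to a whole number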;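 also: rat C6 glioma host cells with rolipram phosphodiesterase inhibitor present; the protocol text gives 20 µM as final concentration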
# CHT PAM – allosteric activators of human choline transporter CHT | CHT-expressing cells, membrane potential dye, choline EC20; hits give high values; LV-AA mutant CHT in HEK293 cells | B-score at 10 µM | 310,000 compounds, 0.49% hits | AID 488977;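 active = initial fluorescence not abnormally high and integrated response B-score, plate-corrected, over 3 SD above library mean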
# The depositor's hits bear a star; i = inactive; . = not tested or not shown; ! = not confirmed by another sample.
SMILES,EP2 mod,CHT block,EP2 antag,CHT PAM
Cc1nn(CC(O)COc2ccc3ccccc3c2)c(C)c1Cl (configuration not stated),-73,.,10,.
COc1ccc2[nH]c(=O)c(CN(CC3CCCO3)C(=O)Nc3ccc(F)cc3)cc2c1 (configuration not stated),-45,.,41*,.
CCCc1ccc(Oc2cn[nH]c2-c2ccc(O)c(C)c2O)cc1,-17,i,53*,i
COc1cc2ncc(C(=O)c3ccccc3)c(N3CCN(Cc4ccccc4)CC3)c2cc1OC,86*,i,7,i
C/C(=N\NC1=NCCN1)c1cn(C2=NCCN2)nc1C,8,.,49*,.
COCCN(C(=O)Cc1cccs1)c1nnc(-c2ccc(C)cc2)s1,-16,.,9,.
Cc1ccc(-c2nc3cc(N)ccc3o2)c(C)c1,5,i,41*,i
COc1cccc(C(=O)NCC(c2ccco2)N2CCc3ccccc3C2)c1 (configuration not stated),.,i,.,i
COc1ccc(C(=O)Nc2cc(C(F)(F)F)ccc2-n2cncn2)cc1,19,i,.,i
COc1cccc(NC(=O)c2cc3cccc(OC)c3o/c2=N\O)c1,.,-5.3*,.,i
O=C(O)CC(c1ccccc1)c1ccccc1,12,i,6,i
CCOc1cc(/C=C2\SC(=S)N(NS(=O)(=O)c3ccccc3)C2=O)ccc1O,.,i,.,i
CCOC(=O)N1CCN(CC(O)COc2ccccc2C(C)C)CC1 (configuration not stated),17,i,8,i
NS(=O)(=O)C1=C(Cl)CC2=NC(CCC(=O)O)=NS(=O)(O)=C2C1,11,.,45*,.
C=CCNc1nc(Nc2cc(Cl)ccc2OC)nc(N2CCOCC2)n1,56,.,14,.
CCOC(=O)c1c2c(n3ccccc13)C(=O)c1ccccc1C2=O,-42,.,46*,.
O=C(Nc1ccccc1N1CCCCC1)c1cccs1,61*,i,4,i
Ic1ccc2c(c1)N(c1ccccc1)c1cc(Nc3ccc4nc5ccc(I)cc5[n+](-c5ccccc5)c4c3)ccc1N2,0,.,44*,.
Oc1cccc2ccc(SSc3ccc4cccc(O)c4n3)nc12,-63,.,106*,.
COc1cc(C=O)ccc1OCc1ccccc1Br,65*,i,5,i
CCOc1ccc(NC(=O)c2ccc(NC(=O)c3cn4c5c(c(N6CCN(C)CC6)c(F)cc5c3=O)OCC4C)cc2)cc1 (configuration not stated),55,i,7,i
Cc1ccc(OCC(=O)NC(=S)Nc2ccc3c4c(cccc24)CC3)cc1,62*,i,20,i
N#C/C(=C\Nc1ccccc1O)c1nc2ccccc2o1,-105,i,54*,i
CCn1c(SCC(=O)Nc2cc(C(F)(F)F)ccc2Cl)nc2ccccc2c1=O,19,.,10,.
COC(CN(C)C(=O)c1ccc(CS(=O)(=O)c2ccccc2C)o1)OC,.,i,.,i
SMILES,EP2 mod,CHT block,EP2 antag,CHT PAM
CCOC(=O)C1(CCOc2ccccc2)CCN(Cc2ccc(OC)cc2)CC1,.,i,.,i
CCc1cc2cc3c(cc2nc1SCC(=O)NNC(=O)c1cccc(C)c1)OCO3,-4,.,10,.
COc1cccc(CC2(CO)CCCN(Cc3ccccc3-c3ccco3)C2)c1 (configuration not stated),63*,i,1,i
COC1=CC(=O)C(O)=C/C1=C\C=C\c1ccccc1,-32,.,111*,.
CCOCCCNCc1cc2c(-c3ccc(F)cc3)nn(-c3ccccc3)c2[nH]c1=O,-63,.,9,.
Cc1ccc(C2C(C#N)=C(N)Oc3cc(N)ccc32)cc1 (configuration not stated),.,i,.,i
FC(F)(F)c1nnc(Nc2ccc(Cl)cc2)s1,-4,i,14,i
Cc1cc(Cc2cc(Cc3cc(C)cc(C(C)(C)C)c3O)c(C)cc2C)c(O)c(C(C)(C)C)c1,19,.,52*,.
CCOc1ccc2[nH]c(=O)c(CN(CC3CCCO3)C(=S)NC3CCCCC3)cc2c1 (configuration not stated),70*,.,13,.
CN1CCN(c2c(/C=N/O)c3ccccc3n2C)CC1,.,i,.,i
CC(C)N1CCN(Cc2ccc(Sc3nncn3C)o2)CC1CCO (configuration not stated),66*,i,7,i
COc1ccc(CNc2ncnc3c2[nH]c2ccccc23)cc1,-36,i,60*,i
N#CCN1C(=O)C(=O)/C(=C(\O)c2ccccc2)C1c1cccs1 (configuration not stated),21,.,19,.
COc1cc(NC(=O)CSc2nnc3c4c(C)c(C)sc4nc(C(C)C)n23)cc(OC)c1,-17,.,7,.
COc1ccc(-c2nnc(NC(=O)c3ccc(S(=O)(=O)N4COCC4(C)C)cc3)o2)cc1,-7,i,.,i
CCC(CC)c1nnc(NC(=O)c2cccc(F)c2)s1,-13,.,9,.
